INS-1E GSIS act = GLuc luminescence reporter in INS-1E cells, primary screen for activators of glucose-dependent secretion of insulin; INS-1E GLuc reporter insulin secretion, 2-3 h; activation, % at 16.6 µM; 370,000 tested, 0.61% active; AID 743287;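 active = lowest replicate activation of at least 40%, so every replicate reaches that level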
miR-122 sensor = miR-122 inhibition in Huh7 cells. Huh7 miR-122 Renilla luciferase sensor, 48 h; neutral wells = 0, positive control = 100. activation (reporter increase), % at 12.5 µM. 340,000 tested, 0.3% active. AID 602342;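 active = mean replicate activation score at least 90 and every replicate individually at or above 90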;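 note: higher luciferase means less miR-122 activity so hits act as miR-122 inhibitors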
PAX8 reporter = lowers PAX8-driven luciferase in RMG-I cells | RMG-I TPO-luciferase reporter, SteadyGlo, 24 h | 360,000 tested, 1.2% active | inhibition, % at 12.6 µM | AID 652154;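 active = mean replicate inhibition at least 60% with every replicate also reaching 60%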;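 note: luciferase light reporting Pax8 driven TPO promoter activity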
EWS-Fli inh = EWS/Fli transcriptional activity inhibition. inhibition, % at 12.6 µM. AID 651661. A673 NR0B1-luciferase reporter, viability-normalised. 350,000 tested, 0.67% active;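 active = mean inhibition of at least 50% after viability correction, with every replicate also passing that limit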;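 note: firefly luciferase signal divided by Alamar Blue viability fluorescence both relative to DMSO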
C2C12 statin = suppressors of simvastatin-induced myotoxicity in C2C12 myotubes; ATP luminescence, 48 h; scaled: DMSO 0, geranylgeraniol control 100; rescue of ATP level, % at 7.49 µM; 330,000 tested, 0.78% active; AID 602340;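 active = mean ATP rescue above about 67%, or every replicate alone reaching that limit, limit read from the data, passing the limit was not always enough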;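 note: myotubes were challenged with 10 µM simvastatin during compound exposure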
HIV Env fusion = inhibitors of HIV Env-mediated cell fusion. HeLa-JRFL Env/CEM21 cell fusion, luciferase. inhibition, % at 12.3 µM. 360,000 tested, 1.1% active. AID 651610;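 active = mean replicate inhibition score of at least 50 and every replicate individually at or above 50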
A number is an active result; - = inactive; ? = inconclusive; . = no result given; [ ] = dose if it differs, or a comment. Hits are enriched below; roughly 3.1% of the tested compounds scored in any of these assays.

SMILES	INS-1E GSIS act	miR-122 sensor	PAX8 reporter	EWS-Fli inh	C2C12 statin	HIV Env fusion
CNC(=O)c1ccccc1S(=O)(=O)c1ccccc1C#N	.	-	.	.	101	.
COC(=O)C[C@@H]1C=C[C@H](NC(=O)Cc2ccccn2)[C@@H](CO)O1	64	.	-	-	.	-
CCCC(=O)N1CCC2(CC1)CN(C(=O)C1CC1)[C@@H](CO)c1[nH]c3cc(OC)ccc3c12	-	.	-	-	.	.
COc1cccc(N2CCN(C(=O)c3ccc(CS(=O)c4ccc(Cl)cc4)o3)CC2)c1 (stereo not drawn)	-	.	-	56.1	-	-
O=[N+]([O-])c1ccc(NC(=S)NCCc2ccc(F)cc2)cc1	-	.	81	-	.	-
Cc1cc(NC(=O)/C=C/c2ccc(Cl)cc2)no1	49.5	.	-	.	.	-
CCCNC(=O)Nc1ccc2c(c1)OC[C@H](C)N(CC1CCCC1)C[C@@H](C)[C@H](OC)CN(C)C2=O	-	.	-	-	-	-
C[C@@H]1CN([C@@H](C)CO)C(=O)c2cccc(NC(=O)CCCCCC(=O)Nc3ccccc3N)c2O[C@H]1CN(C)Cc1ccc2c(c1)OCO2	-	.	-	-	.	.
CCNC(=O)C[C@H]1CC[C@@H]2[C@@H](COc3ccc(NC(=O)Nc4ccc(F)cc4)cc3C(=O)N2C)O1	-	-	-	-	-	-
Cc1ccc(S(=O)(=O)N(C)C[C@H]2Oc3ccc(NC(=O)C4CCCCC4)cc3CC(=O)N([C@H](C)CO)C[C@@H]2C)cc1	-	-	.	-	-	-
Cc1cc(N/N=C/c2ccc(O)cc2O)nc(N2CCOCC2)n1	-	-	-	-	.	-
C[n+]1cc2c3c(ccc2c2ccc4cc5c(cc4c21)OCO5)OCO3	.	.	108.5	59.0	.	110.3
COc1ccc(S(=O)(=O)N2CCCCN3[C@H](CO)[C@@H](c4ccc(C#CC(C)C)cc4)[C@@H]3C2)cc1	-	-	-	-	-	.
CCCCCCCCCCCCCCCC[N+](C)(C)CC	298	-	107	53	-	?
CN1[C@@H]2c3ccc(-c4ccc(F)cc4)c(=O)n3C[C@H]1[C@H](CO)[C@H]2C(=O)Nc1nccs1	-	-	-	-	-	.
CC(=O)Nc1ccc(NC(=O)c2nc(S(=O)(=O)Cc3ccccc3)ncc2Cl)cc1	60	-	94	.	-	-
COc1ccc(S(=O)(=O)Nc2ccc3c(c2)OCO3)cc1C(=O)O	-	-	.	.	-	-
COc1ccc(C#Cc2ccc([C@H]3[C@@H](CO)N4CCCCN(C(=O)Nc5cccc(F)c5)C[C@@H]34)cc2)cc1	-	-	-	-	-	.
O=C1C=C(c2ccc3ncccc3c2)C[C@@H](c2ccc(F)cc2)C1	.	-	.	.	-	.
CCC(=O)OCCNc1cc(SCCC(=O)OC)c2nonc2c1[N+](=O)[O-]	-	.	-	.	.	-
C=C(CN(C)C)C(=O)c1ccc(OC2OC(COC(C)=O)C(OC(C)=O)C(OC(C)=O)C2OC(C)=O)cc1 (stereo not drawn)	.	-	83	-	.	-
COCC(=O)N(C)C[C@H]1Oc2cc(C#CCC3CCCC3)ccc2S(=O)(=O)N([C@@H](C)CO)C[C@@H]1C	-	.	73	-	-	-
O=C1NC(Cc2ccc(O)cc2)c2nc3cc(F)ccc3c(=O)n2-c2cc(Cl)ccc21 (stereo not drawn)	-	.	-	-	.	-
C[C@@H]1CN([C@@H](C)CO)C(=O)Cc2cc(NC(=O)Nc3ccc(F)cc3)ccc2O[C@H]1CN(C)Cc1ccc2c(c1)OCO2	-	-	68	-	-	.
C[C@H]1CCCCO[C@@H](CN(C)Cc2ccc(C(F)(F)F)cc2)[C@@H](C)CN([C@@H](C)CO)C(=O)c2cc(NS(C)(=O)=O)ccc2O1	-	-	-	-	.	55.3[16.7 µM]
CC(C)C[C@H]1CNC(=S)N1C[C@H]1CCCN1C[C@H](Cc1ccc(O)cc1)N1C[C@H](Cc2ccccc2)N(CC2CCCCC2)C1=S	-	-	-	-	-	112
Cc1ccccc1OCCCCn1cnc2ccccc21	.	-	-	.	-	65
Cn1c(N=Nc2ccccc2)nc2ccccc21	.	-	.	-	.	-
COCCNC(=O)C[C@H]1C[C@H]2c3cc(NC(=O)C4CCC4)ccc3O[C@H]2[C@@H](CO)O1	-	-	-	-	-	-
CC(C)C#Cc1cnc2c(c1)C(=O)N([C@H](C)CO)C[C@@H](C)[C@H](CN(C)Cc1ccccc1F)O2	-	-	.	-	-	-

Screens (PubChem BioAssay)
